# According to PubChem BioAssay AID588795 (National Center for Advancing Translational Sciences (NCATS), 2011):
# Values joined by “and” are separate entries in the source; they are usually repeats but may differ in a detail not shown here. Equal entries are not always repeated. Out of some 390,000 compounds screened, about 1,400 (0.36%) were called active. Roughly 2% stayed inconclusive and do not appear here. The list comes from a sample in which actives are over-represented; it also holds similar structures and randomly drawn compounds. Unmarked numbers belong to inactive results. The call rests on the fitted dose curve; in most records, active means well fitted inhibition curve with a large enough effect; inconclusive means small, poorly fitted or top-dose-only effect; inactive means no such curve, though single readings can be large or run the other way.
# Target: Flap endonuclease 1 (Homo sapiens) (UniProt P39748)
# Sequence (P39748 whole entry, looked up): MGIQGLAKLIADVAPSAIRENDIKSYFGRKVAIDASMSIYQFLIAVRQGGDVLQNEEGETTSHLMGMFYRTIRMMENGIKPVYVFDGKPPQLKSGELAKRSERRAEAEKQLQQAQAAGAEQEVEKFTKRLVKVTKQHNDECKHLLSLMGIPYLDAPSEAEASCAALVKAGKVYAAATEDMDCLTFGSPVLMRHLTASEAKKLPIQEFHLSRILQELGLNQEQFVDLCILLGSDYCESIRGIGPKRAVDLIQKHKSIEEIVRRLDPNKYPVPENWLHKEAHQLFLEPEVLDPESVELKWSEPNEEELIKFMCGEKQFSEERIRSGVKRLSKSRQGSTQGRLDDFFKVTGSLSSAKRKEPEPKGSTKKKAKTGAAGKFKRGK
# Experiment: qHTS Assay for the Inhibitors of Human Flap endonuclease 1 (FEN1). Further: nearly all actives have a fitted effect of over 65% in size.
# Conditions: Recombinant FEN1 flap cleavage, fluorescence, 15 min; series mostly up to 114 µM; activity change, negative = inhibition: at the top concentration
# Summary of the method: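 In this screen, 50 nM flap DNA substrate was added to 10 nM FEN1 pretreated with compound for 15 min at room temperature; cleavage was followed with reads at 0 and 15 min, and Hill fitting gave concentration–response parameters.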
# On the % scale 0 is the no-effect control and ±100 the full control effect; potency means the concentration at half of the fitted maximal effect.
Compound,"activity change, negative = inhibition [%]",Potency
CC(C)(C)C1CCC(NC(=O)c2cnn3c2NC(=C2CC2)C=C3C(F)F)CC1 (stereo not given),-7.54,
O=C(NNc1c2ccccc2nc2ccccc12)c1cc2ccccc2cc1O,,50.1 µM (active)
O=C(O)C(c1ccccc1)N1C(=O)/C(=C\c2ccc(-c3cccc(Cl)c3)o2)SC1=S (stereo not given),,17.8 µM (active)
CN(C)CCNC(=O)c1ccc(Cl)c2cc3ccccc3nc12,,11.2 µM (active)
CO/N=C/c1ccc(N2CCN(C(=O)c3cccc(Cl)c3)CC2)c([N+](=O)[O-])c1,-3.16,
CCOC(=O)C1CCN(C(c2ccc(F)cc2)c2sc3nc(-c4ccco4)nn3c2O)CC1 (stereo not given),19.6,
CN(C)c1ccc(/C=N\Nc2ccc([N+](=O)[O-])cc2[N+](=O)[O-])cc1Cl,2.15,
O=C(NCCc1ccccc1)c1ccc2c(c1)N(Cc1ccccc1)C(=O)c1ccccc1S2(=O)=O,-10.8,
CC(=O)Nc1ccc2nc(SCCOc3cc(C)cc(C)c3)sc2c1,11.5,
CC(C)(C)n1ncc2c(=O)n(Cc3ccc(C(=O)c4ccccc4)cc3)cnc21,6.55,
CN(C)c1cccc2ccccc12,1.97,
N#CC1=C(N)Oc2cc(O)ccc2C1C1CCCCC1 (stereo not given),0.703,
Cc1ccc(-c2nnc(Nc3ccc(C(=O)N(C)C)cc3)c3ccccc23)cc1S(N)(=O)=O,-12.6,
Cc1ccc(Nc2nnc(-c3ccc(C)c(S(=O)(=O)N4CCCCC4)c3)c3ccccc23)cc1,-20.8,
Cc1nc(/N=C(\N)NC(=O)NC2CCCCC2)nc2ccccc12,-21.2,
COc1ccc(CCNc2ncnc3c2cnn3-c2ccc(C)cc2)cc1,-15.5,
CN(N=O)c1ccc(C=C2c3ccccc3-c3ccccc32)cc1,-19.3,
Nc1ccccc1SC(C[N+](=O)[O-])c1ccccc1 (stereo not given),,15.8 µM (active)
CC(C)(C)c1ccc(S(=O)(=O)Nc2ccc(O)c(Sc3nc4ccccc4s3)c2)cc1,,inactive
CCOC(=O)c1sc2nc(CSCC(=O)OCc3ccc(C(=O)OC)o3)[nH]c(=O)c2c1C,-1.9,
Cc1c(CCO)sc[n+]1CC(=O)c1ccc2ccccc2c1,-4.18,
CCCCCCC1(C)NC(c2ccc3c(c2)OCO3)=CC(c2ccccc2O)N1 (stereo not given),-17.3,
Cc1ccc(/C=C(\C#N)C(=O)Nc2cc(C)ccc2C)cc1,16.1,
CN1CCN(/[N+]([O-])=N/Oc2ccc([N+](=O)[O-])cc2[N+](=O)[O-])CC1,-16.6,
CCc1cnc2c(c1SCC(=O)c1ccccc1)c(=O)n(C)c(=O)n2C,7.78,

Compound,"activity change, negative = inhibition [%]",Potency
Cc1ccc(NC2=C(c3ccc(C(F)(F)F)cc3)C(=O)c3ccccc32)cc1F,11,
CSc1nnc(SCc2nc3sc(C(=O)O)c(C)c3c(=O)[nH]2)s1,,20 µM (active)
c1ccc(CSc2nnc(-c3ccco3)c(-c3ccco3)n2)cc1,,56.2 µM (active)
CN(C)c1ccc(/C=c2\[nH]c(=O)/c(=C/c3ccc(N(C)C)cc3)[nH]c2=O)cc1,-0.26,
Cn1cccc1/C=C1\SC(=S)N(NC(=O)c2ccc(Cl)cc2)C1=O,3.67,
CN(CCOc1ccccc1)C(=O)c1cc(-c2ccco2)nc2ccccc12,6.29,
C[N+]1(CC(=O)c2cccs2)CCOCC1,-17.5,
CN(C)c1ccc(/C=C/c2sc3ccccc3[n+]2CCCCBr)cc1,,50.1 µM (active)
Cc1cccc(Oc2c([N+](=O)[O-])c(=O)n(C)c3ccccc23)c1,,20 µM (active)
O=C(COC(=O)c1ccc(O)cc1O)NC(=O)c1ccccc1,-0.462,
N#CCC(=O)N/N=C/c1cn(Cc2ccc3ccccc3c2)c2ccccc12,3.82,
CCN1CCN(c2ccc(/C=C/c3ccnc4ccccc34)cc2)CC1,-31.7,
C=COC(=O)N1CCN(/[N+]([O-])=N/Oc2ccc([N+](=O)[O-])cc2[N+](=O)[O-])CC1,-25.1,
Cc1ccc(-c2cc(N)n(Cc3cccc(Cl)c3)n2)cc1,-16.4,
CC[n+]1cc(C)ccc1/C=C/c1ccc(N(C)C)cc1,-25,
COc1ccccc1NC(=O)Nc1nnc(Cc2ccc(F)cc2)s1,26.2,
O=C1CSC(=S)N1/N=C/c1ccc(O)c([N+](=O)[O-])c1,,28.2 µM (active)
Cc1ccc(C=O)cc1Cl,-1.08,
O=c1[nH]c2ccccc2n2c(-c3ccccc3)nnc12,,79.4 µM (active) and 20 µM (active)
O=[N+]([O-])c1ccc(S(=O)(=O)N2CCN(c3nc(-c4ccccc4)nc4ccccc34)CC2)cc1,-12.2,
CN(C(=N)N)c1ccc(/C=C2\C=Cc3ccccc32)cc1,-10.5,
Cc1ccc(Cn2cnc3c(cnn3C(C)(C)C)c2=O)c(F)c1,-14.4,
O=C(C[n+]1ccncc1)c1ccc2c(c1)CCCC2,13.6,
CN(C)CCCn1c(-c2ccc(Cl)cc2)csc1=Nc1ccccc1,-14.2,
O=C1O/C(=C\c2ccc(O)cc2)C(O)=C1c1ccc(O)cc1,-7.29,
